Legend:
[1] = target: Mast/stem cell growth factor receptor Kit (Homo sapiens) (UniProt P10721); details: at 1 µM
[2] = test system: Mast/stem cell growth factor receptor Kit (Homo sapiens), P10721 [D816V]; details: at 0.1 µM
[3] = test system: Mast/stem cell growth factor receptor Kit (Homo sapiens), P10721 [D816V]; details: at 1 µM
[4] = test system: Mast/stem cell growth factor receptor Kit (Homo sapiens), P10721 [T670I]; details: at 0.1 µM
[5] = test system: Mast/stem cell growth factor receptor Kit (Homo sapiens), P10721 [T670I]; details: at 1 µM
[6] = test system: Mast/stem cell growth factor receptor Kit (Homo sapiens), P10721 [V560G]; details: at 0.1 µM
[7] = test system: Mast/stem cell growth factor receptor Kit (Homo sapiens), P10721 [V560G]; details: at 1 µM
[8] = target: Tyrosine-protein kinase Lck (Homo sapiens) (UniProt P06239); details: at 0.1 µM
[9] = target: Tyrosine-protein kinase Lck (Homo sapiens) (UniProt P06239); details: at 1 µM
[10] = target: Leukocyte tyrosine kinase receptor (Homo sapiens) (UniProt P29376); details: at 0.1 µM
Leukocyte tyrosine kinase receptor (Homo sapiens), sequence (P29376 whole entry): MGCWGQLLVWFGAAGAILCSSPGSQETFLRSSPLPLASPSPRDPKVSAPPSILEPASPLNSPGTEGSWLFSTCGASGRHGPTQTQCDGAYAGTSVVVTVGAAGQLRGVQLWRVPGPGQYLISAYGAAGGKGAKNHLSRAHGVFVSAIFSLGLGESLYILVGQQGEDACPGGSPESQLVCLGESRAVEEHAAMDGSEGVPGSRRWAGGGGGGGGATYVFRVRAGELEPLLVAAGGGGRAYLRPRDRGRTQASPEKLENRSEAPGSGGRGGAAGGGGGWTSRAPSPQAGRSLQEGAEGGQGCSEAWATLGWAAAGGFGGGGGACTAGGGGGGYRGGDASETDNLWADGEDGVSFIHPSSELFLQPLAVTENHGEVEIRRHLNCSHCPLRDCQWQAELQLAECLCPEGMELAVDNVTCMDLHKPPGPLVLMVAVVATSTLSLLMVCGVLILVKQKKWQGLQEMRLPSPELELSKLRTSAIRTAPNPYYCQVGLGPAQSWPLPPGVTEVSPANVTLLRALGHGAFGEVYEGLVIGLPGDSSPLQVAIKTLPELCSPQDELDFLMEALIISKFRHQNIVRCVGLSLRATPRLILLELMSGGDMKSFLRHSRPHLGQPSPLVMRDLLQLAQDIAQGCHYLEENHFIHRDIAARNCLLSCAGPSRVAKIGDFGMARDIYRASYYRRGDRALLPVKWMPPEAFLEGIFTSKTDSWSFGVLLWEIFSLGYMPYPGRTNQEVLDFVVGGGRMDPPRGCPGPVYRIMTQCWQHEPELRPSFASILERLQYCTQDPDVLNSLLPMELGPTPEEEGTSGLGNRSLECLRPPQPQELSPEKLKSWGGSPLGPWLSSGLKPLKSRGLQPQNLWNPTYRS

Mast/stem cell growth factor receptor Kit (Homo sapiens), sequence (P10721 whole entry): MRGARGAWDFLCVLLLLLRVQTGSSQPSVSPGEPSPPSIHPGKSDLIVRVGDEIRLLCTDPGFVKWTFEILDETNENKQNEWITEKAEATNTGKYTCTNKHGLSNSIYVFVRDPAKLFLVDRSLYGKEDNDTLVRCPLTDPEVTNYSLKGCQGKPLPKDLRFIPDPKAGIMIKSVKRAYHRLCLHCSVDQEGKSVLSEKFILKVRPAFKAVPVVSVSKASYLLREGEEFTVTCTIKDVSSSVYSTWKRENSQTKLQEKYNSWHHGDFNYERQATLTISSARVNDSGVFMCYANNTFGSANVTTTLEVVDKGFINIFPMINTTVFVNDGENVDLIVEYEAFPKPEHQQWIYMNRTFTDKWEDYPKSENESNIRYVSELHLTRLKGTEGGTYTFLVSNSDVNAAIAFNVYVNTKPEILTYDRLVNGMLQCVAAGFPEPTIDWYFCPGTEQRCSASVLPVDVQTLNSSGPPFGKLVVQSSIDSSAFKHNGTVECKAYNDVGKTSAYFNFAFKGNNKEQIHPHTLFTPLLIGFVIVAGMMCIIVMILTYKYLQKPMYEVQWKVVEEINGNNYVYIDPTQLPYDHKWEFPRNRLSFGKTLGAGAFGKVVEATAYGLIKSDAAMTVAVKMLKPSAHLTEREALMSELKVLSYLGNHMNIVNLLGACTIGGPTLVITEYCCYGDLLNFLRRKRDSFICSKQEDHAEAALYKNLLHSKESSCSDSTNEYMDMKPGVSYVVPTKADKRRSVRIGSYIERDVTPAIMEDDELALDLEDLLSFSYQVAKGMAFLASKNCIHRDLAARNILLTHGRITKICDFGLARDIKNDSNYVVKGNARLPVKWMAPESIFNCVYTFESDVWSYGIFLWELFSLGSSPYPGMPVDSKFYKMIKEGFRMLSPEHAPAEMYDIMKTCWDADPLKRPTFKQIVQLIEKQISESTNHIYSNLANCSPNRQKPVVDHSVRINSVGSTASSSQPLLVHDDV
Mast/stem cell growth factor receptor Kit (Homo sapiens), P10721 [D816V], sequence (P10721 whole entry D816V): as the sequence (P10721 whole entry) above, with D816V counted along it
Mast/stem cell growth factor receptor Kit (Homo sapiens), P10721 [T670I], sequence (P10721 whole entry T670I): as the sequence (P10721 whole entry) above, with T670I counted along it
Tyrosine-protein kinase Lck (Homo sapiens), sequence (P06239 2-509 limits assumed): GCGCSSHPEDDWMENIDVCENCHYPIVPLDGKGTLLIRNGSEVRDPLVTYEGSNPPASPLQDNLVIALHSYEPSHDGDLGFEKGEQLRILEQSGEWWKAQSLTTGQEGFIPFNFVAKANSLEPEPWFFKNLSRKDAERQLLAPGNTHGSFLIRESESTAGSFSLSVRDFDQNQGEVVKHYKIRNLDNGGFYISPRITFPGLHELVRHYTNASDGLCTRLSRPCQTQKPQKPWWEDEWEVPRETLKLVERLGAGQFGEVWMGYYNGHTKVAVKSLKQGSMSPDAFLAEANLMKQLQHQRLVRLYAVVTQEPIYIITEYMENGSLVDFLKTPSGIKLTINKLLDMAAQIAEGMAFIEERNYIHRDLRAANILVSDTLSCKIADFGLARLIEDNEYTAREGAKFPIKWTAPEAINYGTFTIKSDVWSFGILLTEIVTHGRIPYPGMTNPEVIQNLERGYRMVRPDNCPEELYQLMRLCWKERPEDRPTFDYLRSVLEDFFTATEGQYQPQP
Mast/stem cell growth factor receptor Kit (Homo sapiens), P10721 [V560G], sequence (P10721 whole entry V560G): as the sequence (P10721 whole entry) above, with V560G counted along it

| SMILES | inhibition [1] | inhibition [2] | inhibition [3] | inhibition [4] | inhibition [5] | inhibition [6] | inhibition [7] | inhibition [8] | inhibition [9] | inhibition [10] |
| --- | --- | --- | --- | --- | --- | --- | --- | --- | --- | --- |
| Cn1cc(C=C2C(=O)Nc3cccnc32)c2ccccc21 | 52.7% | 2.87% | 5.81% | 2.37% | 19.8% | -1.28% | 3.99% | 4.03% | 25.5% | 2.72% |
| NS(=O)(=O)c1ccc(N/N=C2\C(=O)Nc3ccc(C(=O)NCCc4c[nH]cn4)cc32)cc1 | 7.76% | 3.86% | 6.74% | 3.65% | 4% | -1.9% | 3.01% | 4.09% | 9.31% | 5.2% |
| COc1ccc2cc(-c3c(-c4ccncc4)nc(-c4ccc([S+](C)[O-])cc4)n3C)ccc2c1 (stereo not given) | -0.76% | 1.61% | 4.68% | -0.37% | -0.98% | 2.62% | 0.15% | 2.55% | 6.96% | 2.55% |
| COc1ccc(-c2coc3ncnc(N)c23)cc1 | 21.7% | 5.53% | -0.06% | 3.49% | 1.89% | 2.72% | 7.39% | 1.13% | 6.38% | 3.02% |
| CCn1c(-c2nonc2N)nc2cnc(Oc3cccc(NC(=O)c4ccc(OCCN5CCOCC5)cc4)c3)cc21 | 3.53% | 2.71% | -0.34% | 2.87% | 4.8% | -1.11% | 2.85% | 0.98% | 4.63% | 2.7% |
| CC1=C(C(=O)Nc2ccc3[nH]ncc3c2)C(c2ccc(F)cc2)NC(=O)N1 (stereo not given) | 3.87% | 0.52% | 1.15% | 1.53% | 0.34% | -1.67% | 0.31% | -0.28% | 3.1% | 0.93% |
| O=C1Nc2ccc(C(=O)c3ccco3)cc2C1=Cc1cc(Cl)c(O)c(Cl)c1 | 63.5% | 1.83% | 0.61% | 2.58% | 21.1% | 3.94% | 6.75% | 2.53% | 12.8% | 9.03% |
| Cc1nn(C)c2cc(N(C)c3ccnc(Nc4cccc(S(N)(=O)=O)c4)n3)ccc12 | 88% | 2.13% | 5.94% | 5.8% | 38.2% | 4.37% | 37.3% | 14% | 57.4% | 5.42% |
| Cc1cc(O)cc(C)c1/C=C/c1cncc(-c2nn[nH]n2)c1 | 65.5% | 5.64% | 3.74% | 1.04% | 3.66% | -0.1% | 22.1% | 1.97% | 42.5% | 6.07% |
| Cc1cccc(-c2n[nH]cc2-c2ccc3ncccc3n2)n1 | 2.16% | 3.77% | 18% | -0.33% | -0.51% | 3.48% | -0.13% | 0.45% | 4.51% | 0.62% |
| Fc1cccc(COc2ccc(Nc3ncnc4cc(-c5ccc[nH]5)sc34)cc2Cl)c1 | 2.05% | 0.67% | 1.62% | 1.82% | 2.49% | 0.61% | 1.53% | -1.91% | 2.29% | 2.11% |
| N#Cc1c(NC(=O)c2cccc3ccccc23)sc2c1CCCC2 | 0.84% | 1.1% | 2.67% | 2.84% | 1.87% | -1.27% | 3.59% | 2.98% | 4.35% | 2.58% |
| O=C1NC(=O)C(N2CCc3ccccc32)=C1c1ccc(Cl)cc1 | 12% | 2.68% | 2.43% | 3.14% | 3.85% | 7% | 3.94% | 1.6% | 4.29% | 2.8% |
| CCn1c(-c2nonc2N)nc2cncc(C(=O)N3CCNCC3)c21 | 7.52% | 4.16% | 4.92% | 2.72% | 3.08% | -3.45% | -0.74% | 3.56% | 5.67% | 5.18% |
| CCn1c(-c2nonc2N)nc2c(C#CC(C)(C)O)nc(CN3CCCC3)cc21 | 0.93% | -0.84% | 1.18% | -0.82% | -3.13% | 1.79% | 4.31% | -0.53% | 1.3% | 0.56% |
| NS(=O)(=O)c1cccc(-c2ccc3c(NC(=O)C4CC4)n[nH]c3c2)c1 | 0.12% | 1.16% | 3.53% | -3.61% | -1.9% | 1.03% | 4.07% | -1.55% | 3.43% | 0.03% |
| O=C1NC(=O)C(c2cccc(Cl)c2)=C1Nc1ccc(O)c(Cl)c1 | -2.75% | 0.75% | -6.88% | -1.24% | -2.14% | -1.77% | 1.92% | 1.6% | 6.56% | 0% |

| SMILES | inhibition [1] | inhibition [2] | inhibition [3] | inhibition [4] | inhibition [5] | inhibition [6] | inhibition [7] | inhibition [8] | inhibition [9] | inhibition [10] |
| --- | --- | --- | --- | --- | --- | --- | --- | --- | --- | --- |
| CS(=O)(=O)CCN(CC#N)Cc1ccc(-c2ccc3ncnc(Nc4ccc(OCc5cccc(F)c5)c(Cl)c4)c3c2)o1 | 0.7% | 3.19% | 2.53% | 2.04% | 0.88% | -0.55% | -2.04% | -1.83% | -3.92% | 1.4% |
| COC(=O)Nc1nc2cc(Oc3cccc(NC(=O)Nc4cc(C(F)(F)F)ccc4F)c3)ccc2[nH]1 | 48.2% | 1.96% | -0.67% | -2.55% | 2.17% | 4.04% | 38.8% | 1.15% | 10.5% | 0.06% |
| NCc1ccc(-c2nc(-c3ccc(Cl)c(O)c3)c(-c3ccncc3)[nH]2)cc1 | 2.11% | 1.93% | 5.11% | -0.4% | 0.77% | 1.37% | 6.11% | 5.93% | 33% | 1% |
| Cc1ccc(NC(=O)c2ccnc(N3CCCC3)c2)cc1-c1ccc(C(=O)NCC2CC2)cc1 | 2.92% | 2.61% | 7.08% | 2.54% | 3.2% | 0.26% | 1.23% | -3.71% | 1.56% | 2.27% |
| COc1ccc(-c2ccncc2)cc1C(N)=O | 8.81% | 5.33% | 6.29% | 2.7% | 5.32% | -1.34% | -1.88% | 3.42% | 4.47% | 5.46% |
| Nc1ncnc2occ(-c3ccc(NC(=O)Nc4cc(C(F)(F)F)cc(C(F)(F)F)c4)cc3)c12 | 90.6% | -2.07% | 10.8% | 22% | 88.4% | 33.8% | 82.2% | 6.28% | 38.8% | 2.1% |
| CCn1c(-c2nonc2N)nc2ccncc21 | -2.36% | -0.01% | -2.39% | 0.62% | 3.05% | -0.14% | -0.33% | 1.33% | 2.29% | 1.29% |
| CCCN1CCC(Oc2cc(Nc3nc(Nc4cccc(F)c4C(N)=O)c4cc[nH]c4n3)c(OC)cc2Cl)CC1 | 2.77% | -2.42% | -0.61% | -1.82% | 3.06% | 5.14% | 6.37% | -0.28% | 4.94% | 16.4% |
| COc1cccc(-n2ncc3c(N/N=C/c4cccc(F)c4)ncnc32)c1 | 14.1% | 4.05% | 1.87% | 2.67% | 7.07% | -0.18% | -1.44% | 7.82% | 40.9% | 0.92% |
| COC(=O)Nc1nc2cc(Oc3ccc(NC(=O)Nc4cccc(C(=O)O)c4)cc3)ccc2[nH]1 | 18.8% | 1.22% | 3.73% | -0.34% | 2.75% | 5.8% | 15.5% | -2.73% | -2.81% | 0.33% |
| CS(=O)(=O)CCNCc1ccc(-c2ccc3ncnc(Nc4ccc(OCc5cccc(F)c5)c(C(F)(F)F)c4)c3c2)o1 | 4.6% | 5.18% | 2.67% | 4.9% | 4.53% | -3.52% | -0.7% | 1.82% | 3.95% | 3.59% |
| CS(=O)(=O)Nc1ccc(N/C=C2\C(=O)Nc3ccccc32)cc1 | 86.6% | -1.84% | -0.2% | 7.79% | 61.3% | 4.08% | 20.4% | -0.69% | 5.83% | 0.19% |
| CCN1CCC(CC(=O)Nc2n[nH]c3nc(-c4cccs4)c(Br)cc23)CC1 | -0.08% | -1.28% | -0.19% | -3.78% | 0.16% | 3.05% | 2.07% | -1.7% | 4.73% | 0.15% |
| [O-][S+]1CCN(Cc2ccc(-c3ccc4ncnc(Nc5ccc(OCc6ccccc6)c(F)c5)c4c3)o2)CC1 | 3.42% | 2.25% | -1.53% | 0.34% | 1.07% | -2.07% | -2.71% | 1.81% | 7.89% | 2.21% |
| COc1cc(C=NNc2ncnc3c2cnn3-c2ccccc2)ccc1O | 67% | 2.68% | 8.84% | 4.5% | 37.6% | 8.24% | 12.3% | 19.4% | 63.9% | 2.19% |
| CN1CCC(C(=O)Nc2n[nH]c3nnc(-c4ccccc4)cc23)CC1 | 8.5% | 7.35% | 3.19% | 4.77% | 5.4% | -3.89% | 1.05% | 1.6% | 4.09% | 3.64% |
